About 5,500 (1.4%) of roughly 400,000 compounds were called active. A call without a number means that no potency is given here. About 9% were inconclusive and are not listed. Calls come from the whole dose curve; as a rule, active = well fitted cell-killing curve with a large enough effect; inconclusive = small, poorly fitted or top-dose-only effect, or effect the other way; inactive = flat fitted curve, though single readings scatter. This excerpt belongs to a sample that is enriched for actives.
Potency is the fitted concentration of half-maximal effect.

The experiment in a line: qHTS assay for MDR1-selective chemotherapeutics: Primary screen using the parental adenocarcinoma cell KB-3-1. Note: nearly all actives have a fitted effect of over 60% in size. As to conditions: KB-3-1 viability, CellTiter-Glo ATP luminescence, 72 h; series mostly up to 46.1 µM. The procedure, abridged:
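Parental KB-3-1 viability, qHTS format: 72 h compound exposure, 37 °C; CellTiter-Glo; media-only wells and DMSO plates as controls; concentration-effect fits on corrected data.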
For orientation: qHTS replaces the single test concentration by a dilution series.
As for `Fc1ccc(C(Nc2ccc(Cl)c(C(F)(F)F)c2)c2nnc(-c3ccccc3)o2)cc1` (stereo not drawn), the Potency result is “inactive”. The result for `CC(C)CC(=O)NCC(c1ccc2c(c1)OCO2)N1CCN(c2ccc(F)cc2)CC1` (stereo not drawn) reads “inactive”; that for `O=S(=O)(c1ccc2c(c1)OCCO2)N1CCc2ccccc21`, “inactive”. As for `O=C(Nc1ccccc1N1CCN(C(=O)c2ccccc2)CC1)c1ccco1`, the Potency result is “inactive”. For `O=C(NCc1cccnc1)C(=O)NCC(c1cccnc1)N1CCN(c2ccccc2)CC1` (stereo not drawn) the value was “inactive”. As for `Cc1cccc(N(C)C(=O)c2cc3c(=O)[nH]c4ccc(C)cc4c3s2)c1`, the Potency is 7.31 µM (active). Turning to `CCN(CC)CCNCC(=O)Nc1ccc(Oc2ccccc2)cc1`, the Potency result is “inactive”. `CCc1ccc(NC(=O)Cn2c(=O)n(CCC(=O)NCc3ccc4c(c3)OCO4)c(=O)c3ccccc32)cc1`: the Potency result was “inactive”. As for `Cc1cccc(CN2Cc3cccc4c3[C@H](C=CC4)CC2=S)c1`, the Potency entry is “inactive”.

Regarding `CN(C)C(=O)c1coc2nc3ccccc3nc12`, the Potency result is “inactive”. Consider `CCOc1ccc(C(CCc2ccccc2)NC(=O)c2ccc(OC)c(OC)c2)cc1OCC` (stereo not drawn), for which the Potency entry is “inactive”. Take `CC(=O)Nc1ccc(Nc2c3ccccc3nc3ccccc23)cc1`: the Potency is 4.61 µM (active).

For `CCOCCC(=O)Nc1ccc2c(c1)c(=O)n(C)n2-c1ccc2ccccc2c1`, the Potency is 3.66 µM (active). In the case of `Cc1ccc(C)c(N2CCN(S(=O)(=O)c3ccc4c(c3)C(C(C)C)C(=O)N4)CC2)c1` (stereo not drawn), the Potency entry is “inactive”.

With `CCOC(=O)c1cccc(NC(=O)CCOc2ccccc2)c1`, the Potency result was “inactive”. For `O=C(NNC(=O)c1cc(S(=O)(=O)N2CCCCC2)ccc1Cl)c1ccccc1O`, the Potency result is “inactive”. Take `Cc1ccc(Cc2cnc(NC(=O)/C(C#N)=C/c3ccc(-c4cccc([N+](=O)[O-])c4)o3)s2)cc1`: the Potency is 14.6 µM (active).

With `Cc1ccc(-c2nn(CCC(=O)Nc3ccc(Cl)c(Cl)c3)c(=O)c3ccccc23)cc1`, the Potency result was “inactive”. In the case of `COc1ccc(Cn2c(-c3ccc(Cl)cc3)c[n+]3ccccc23)cc1`, the Potency is 3.66 µM (active).

Consider `CCOc1ccc(CCNC(=O)c2ccc3c(c2)sc2nc(-c4ccc(F)cc4)cn23)cc1OCC`, for which the Potency entry is “inactive”. Turning to `COc1ccc2c(c1)c(=Cc1ccc(N(C)C)cc1)c1cc(-c3ccccc3)[n+](C)n12`, the Potency was 3.66 µM (active). For the compound `COc1ccc(CNC(=O)C2=Cc3cccc(OC)c3OC2)cc1OC`, the Potency result is “inactive”. With `O=C(Nc1ccc(Cl)cc1)c1cnn2c1NC(=C1CC1)C=C2C(F)F`, the Potency result was “inactive”.

Turning to `Cc1ccc(S(=O)(=O)c2c(Nc3cccc(Cl)c3)sc(C(=O)c3ccc4c(c3)OCO4)c2N)cc1`, the Potency is 14.6 µM (active). The result for `CCOC(=O)c1cc2ccccc2n1CC(=O)c1ccccc1` reads “inactive”; that for `Cc1ccc(-c2nnc3ccc(SCC(N)=O)nn23)cc1`, “inactive”. For `Cc1nnc(N2CCC(C(=O)Nc3ccc(F)cc3)CC2)c2nn(-c3ccc(Cl)cc3)c(C)c12` the value was “inactive”. For `Cc1ccc2nc(COc3cccc(NC(=O)c4ccccc4Cl)c3)cc(=O)n2c1` the value was “inactive”; for `O=C(CN1c2ccccc2S(=O)(=O)c2ccccc21)Nc1cccc(C(F)(F)F)c1`, “inactive”.

Take `Cc1cccc(NC(=O)c2nc(S(=O)(=O)Cc3ccccc3)ncc2Cl)c1`: the Potency is 5.8 µM (active).

In the case of `COc1cccc2cc(-c3nc(Cl)c4c5c(sc4n3)CC(C)CC5)c(=O)oc12` (stereo not drawn), the Potency entry is “inactive”.

In the case of `CCOC(=O)c1ccc(NC(=O)Cn2cc(S(=O)(=O)Cc3ccccc3F)c3ccccc32)cc1`, the Potency result is “inactive”. Turning to `COc1cccc2sc(N(CCCN(C)C)C(=O)CCS(=O)(=O)c3ccccc3)nc12`, the Potency is 18.4 µM (active).

Turning to `O=C(/C=C/c1ccccc1)N1CCN(Cc2cc(=O)n3nc(-c4ccccc4F)sc3n2)CC1`, the Potency result is “inactive”. As to `O=C1CCCN1C(=O)COc1ccc([N+](=O)[O-])cc1`, the Potency entry is “inactive”. For the compound `Cc1cc(Cl)ccc1NC(=S)N1CCC(C(N)=O)(N2CCCCC2)CC1`, the Potency entry is “inactive”. In the case of `COc1ccc(-c2csc(-c3c(N)c(C(=O)c4ccc(OC)c(OC)c4)n4ccccc34)n2)cc1`, the Potency result is “inactive”. Regarding `COc1ccc(NC(=O)c2ccc3nc(C(C)C)oc3c2)cc1OC`, the Potency entry is “inactive”. Regarding `CCOC(=O)c1ccc(N2C(=O)c3n[nH]c(-c4ccco4)c3C2c2ccc(O)cc2)cc1` (stereo not drawn), the Potency entry was “inactive”.

Take `O=C(c1ccc(Br)cc1)N(Cc1cccs1)c1ccc(F)cc1`: the Potency entry is “inactive”. As to `CC1CC(C)CN(c2oc(-c3ccc(OCc4ccc(Cl)cc4)cc3)nc2C#N)C1` (stereo not drawn), the Potency result was “inactive”.

In the case of `COc1ccccc1/C=C/C=N/n1c(-c2ccc(Cl)cc2Cl)n[nH]c1=S`, the Potency result is “inactive”. On to `O=c1c2cccnc2n(Cc2cccc(F)c2)c(=O)n1Cc1ccccc1Cl`, for which the Potency result is “inactive”. For `CSc1cccc(NC(=O)CSc2ccccc2)c1` the value was “inactive”; for `O=C(NNC(=O)c1ccccc1O)c1ccccc1O`, 2.59 µM (active). Take `CN(C)C1=C2C=CC=CC2/C(=C2/C=Cc3ccccc32)C=C1` (stereo not drawn): the Potency result is “inactive”. `Cc1cccc(CNC(=O)c2cnc3sc(N4CCCCC4)nn3c2=O)c1`: the Potency result was “inactive”. For `O=C(NCc1ccc2c(c1)CCN2C(=O)c1ccccc1)c1ccccc1` the value was “inactive”; for `Cc1cc(C(=O)CSc2nc(N)cc(=O)[nH]2)c(C)n1CCc1ccc(Cl)cc1`, “inactive”; for `O=C1CCc2cc(S(=O)(=O)Nc3cccc(Oc4ccccc4)c3)ccc2N1`, “inactive”. Regarding `COc1ccc2nc(N3CCN(C(=O)c4ccc([N+](=O)[O-])o4)CC3)sc2c1`, the Potency was 16.4 µM (active). `CNc1ccc(-c2nc(-c3ccccc3C)no2)cc1[N+](=O)[O-]`: the Potency result was “inactive”.

On to `CN(C)C(=S)N=c1ssc(=S)n1Cc1ccco1`, for which the Potency was 4.11 µM (active). For `OC(CBr)CN1CCCCC1` (stereo not drawn) the value was “inactive”; for `CC1=CC(C)(C)NC(=S)N1NC(=O)c1ccccc1Cl`, “inactive”. In the case of `Cc1ccc(S(=O)(=O)C2(S(=O)(=O)c3ccc(C)cc3)CCCC2)cc1`, the Potency is 6.51 µM (active).

Take `O=C1C[C@H]2C=CCc3cccc(c32)CN1Cc1ccccc1`: the Potency entry is “inactive”. With `CCN(CC)CCNc1ccc(Cl)cc1[N+](=O)[O-]`, the Potency entry was “inactive”. `Cn1ccc2cc(S(=O)(=O)N3CCCC(C(=O)NCc4ccccc4F)C3)ccc21` (stereo not drawn): the Potency entry is “inactive”.

On to `CCCC[C@H]1COCCS(=O)(=O)N1Cc1cccc(Cl)c1`, for which the Potency entry was “inactive”. Regarding `O=C(NC1CCN(C(=S)Nc2ccc(Cl)cc2)CC1)C1CCCCC1`, the Potency entry was “inactive”.

As for `CCOC(=O)c1cccc(NS(=O)(=O)c2cc(-c3cnc(C)o3)ccc2OC)c1`, the Potency entry was “inactive”. On to `CCCCCCCCn1c2c(c(=N)c3c1CCC3)CCCC2`, for which the Potency was 0.411 µM (active). For the compound `COc1ccc(C(F)(F)F)cc1NC(=O)c1sc2nc(-c3cccs3)ccc2c1N`, the Potency entry is “inactive”. With `Cc1ccc(-c2ccc(CN3C(C(C)C)C(=O)N(Cc4cn(CCC5OCCO5)nn4)CCS3(=O)=O)cc2)cc1` (stereo not drawn), the Potency was 18.4 µM (active). Take `Cc1ccc(Cl)cc1NC(=O)C(C)n1nnc2sc(-c3ccccc3)cc2c1=O` (stereo not drawn): the Potency result was “inactive”. On to `COc1cc(-c2noc(C3CCCN(S(=O)(=O)c4cccc(Cl)c4)C3)n2)cc(OC)c1OC` (stereo not drawn), for which the Potency result is “inactive”. Take `Fc1ccc2[nH]c3c(N4CCN(Cc5ccc6c(c5)OCO6)CC4)ncnc3c2c1`: the Potency was 18.4 µM (active). With `COc1ccccc1NS(=O)(=O)c1ccc(C(=O)N2CCN(c3ccccc3O)CC2)cc1`, the Potency result was “inactive”. For `Cc1cccc(N2CCN(C(=O)c3cc4c(=O)oc5ccccc5c4s3)CC2C)c1` (stereo not drawn) the value was “inactive”; for `O=C1CCCc2c1[nH]c1ccc(Br)cc21`, 0.651 µM (active).

`Cc1oc2c(c1C(=O)Nc1ccc(F)c(F)c1)C1=NCCN1C=N2`: the Potency result was “inactive”. Turning to `COC(=O)c1c(C)oc(C)c1S(=O)(=O)Nc1ccc(C(C)C)cc1`, the Potency was 3.26 µM (active).

As for `COc1ccc(-c2cc(C(F)(F)F)nc(SCC(=O)N(C)Cc3ccccc3)n2)cc1OC`, the Potency entry is “inactive”. With `CC(C)(C)NC(=O)CSc1nc(-c2ccc(F)cc2)cc(C(F)(F)F)n1`, the Potency entry was “inactive”. In the case of `Cc1oc2ccc(O)c(CN3CCOCC3)c2c1C(=O)Nc1cccc(Cl)c1C`, the Potency result is “inactive”. As for `CC1CCN(c2nc3ccc(C(=O)N4CCN(c5ccccc5)CC4)cc3s2)CC1`, the Potency entry was “inactive”. The result for `COc1ccc(NC(=O)c2ccc3nc(CCc4ccccc4)oc3c2)c(OC)c1` reads “inactive”. Take `CCCn1nc(C(=O)Nc2ccc3nc(C)sc3c2)c2ccccc2c1=O`: the Potency result was “inactive”. For `CN(CCOc1ccc(CC2SC(=O)NC2=O)cc1)c1ccccn1` (stereo not drawn), the Potency entry is “inactive”. As to `Cc1ccc(-c2cnc(C3CC3)o2)cc1S(=O)(=O)Nc1cccc(C)c1C`, the Potency result was “inactive”. For the compound `CN(C)c1ccc(C(CNS(=O)(=O)c2cc(F)ccc2F)N2CCOCC2)cc1` (stereo not drawn), the Potency result is “inactive”.

Regarding `Cc1ccc2c(c1)C1CN(C)CCC1N2C(=O)c1ccccc1NS(=O)(=O)c1ccc(F)cc1C` (stereo not drawn), the Potency result was “inactive”.

Regarding `Cc1cc(Cl)ccc1NC(=O)Cc1ccc(NC(=O)N2CCCCc3ccccc32)cc1`, the Potency result was “inactive”. For the compound `O=C(NCc1ccccc1)C1CCN(S(=O)(=O)c2ccc3[nH]c(=O)ccc3c2)CC1`, the Potency entry was “inactive”.

Turning to `Cn1c(-c2ccccc2)c[n+]2c1CCCCC2`, the Potency result is “inactive”. As for `Cc1ccc(S(=O)(=O)N2CCN(C)CC2)cc1`, the Potency entry is “inactive”. `Cc1c(CN2CCC(CO)(CCOc3ccccc3)CC2)[nH]c2ccc(Cl)cc12`: the Potency was 14.6 µM (active). For `CCCOc1ccccc1C1CC(=O)Nc2cc3c(cc21)OCO3` (stereo not drawn), the Potency is 2.59 µM (active). For `COc1cccc(C(=O)NC2(C(F)(F)F)C(=O)Nc3c2c(=O)[nH]c(=O)n3-c2ccc(C)cc2)c1` (stereo not drawn) the value was “inactive”; for `COc1ccc(S(=O)(=O)n2nc(C)c(S(=O)(=O)N3CCCCCC3)c2C)cc1`, “inactive”; for `CCN(C(=O)c1ccc(Br)cc1)c1ccccc1`, “inactive”. For `COCCNC(=O)CSc1nc(-c2ccccc2)[nH]c1-c1ccc(C)cc1` the value was “inactive”; for `CC(C)OC(=O)CN1C(=O)C(=O)c2ccccc21`, 18.4 µM (active); for `c1ccc(CNCc2ccc(CNCc3ccccc3)cc2)cc1`, “inactive”. Turning to `CCn1c(C)c(C)c2cc(C(=O)N3CCN(c4cccc(C)c4C)CC3)ccc21`, the Potency result is “inactive”. For `Cc1cccc(CNS(=O)(=O)c2ccc(-c3cnc(C4CC4)o3)cc2)c1` the value was “inactive”; for `COc1ccccc1CNC(=O)CCn1c(=O)sc2ccccc21`, “inactive”.
